Screens deposited in PubChem by National Center for Advancing Translational Sciences (NCATS).
Lassa entry inh: blocks Lassa virus binding to or entry into cells. Lassa virus pseudotype entry inhibition, cell reporter. AID 540256. 300,000 compounds, 1.2% hits. Potency, µM (doses to about 37.9 µM), actives largely listed as inhibitors; calls by dose curve; tested in HEK293 cells; also: nearly all actives have a fitted effect of over 50% in size
HCMV inh: human cytomegalovirus inhibition; HFF cells, HCMV-luciferase reporter, 72 h; hits give low values; activity change, negative = inhibition, % at 57.5 µM; 410,000 compounds, 4.5% hits; AID 1259415; in the data active = activity change below about -60%; inconclusive = no clear call, values can overlap the other calls; inactive = above about -39%
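Human foreskin fibroblasts infected with luciferase-reporter HCMV at MOI 1 PFU/cell, compounds at two doses. Luciferase measured 72 h post infection; normalized to buffer-only basal and Salinomycin (10uM) controls.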
FMDV inh: antivirals against foot and mouth disease virus | FMDV antiviral cell-based qHTS | Potency, µM (doses to about 57.9 µM), hits mostly inhibitors | 410,000 compounds, 1.2% hits; calls by dose curve; tested in HEK293T cells; also: read-out not given here; nearly all actives have a fitted effect of over 45% in size
VACV Venus inh: vaccinia inhibition (Venus reporter). Vaccinia virus Venus reporter expression, fluorescence. Potency, µM (highest dose often 36.5 µM), most hits filed as inhibitors. 330,000 compounds, 0.46% hits; calls by dose curve; tested in A549 cells; also: nearly all actives have a fitted effect of over 30% in size
Vaccinia mCherry: inhibitors of vaccinia virus infection (mCherry reporter signal); Vaccinia virus mCherry reporter infection, fluorescence; Potency, µM (doses to about 36.5 µM), actives largely listed as inhibitors; 310,000 compounds, 0.63% hits; calls by dose curve; tested in A549 cells; also: nearly all actives have a fitted effect of over 35% in size
MARV entry inh: inhibitors of Marburg virus binding or cell entry; Potency, µM (titrated, usually from 37.8 µM), most hits filed as inhibitors; AID 540276; Marburg virus pseudotyped entry inhibition, cell reporter; 300,000 compounds, 1.8% hits; calls by dose curve; tested in HEK293 cells
Numbers stand for hits; . = inactive; ? = inconclusive; / = no result given. This is a sample that favours compounds with a hit; in the whole collection about 6.5% have one here.

SMILES	Lassa entry inh	HCMV inh	FMDV inh	VACV Venus inh	Vaccinia mCherry	MARV entry inh
CCCC(=O)NC(c1ccc(N(C)C)cc1)c1c(O)ccc2ccccc12 (stereo unspecified)	.	.	.	.	.	?
COC(=O)[C@@]1(Sc2ccc(OC)cc2)CC(=O)N[C@@H]1c1ccc(OC(C)C)c(OC)c1	/	.	/	/	/	/
CCOC(=O)c1sc(N(Cc2ccccc2)C(=O)COC(=O)c2ccc(O)cc2)nc1C	2.06µM	?	.	?	.	?
O=c1oc2c3c4c(cc2c2c1CCC2)OCCN4CCC3	.	-68	.	?	?	.
CCc1nnc(NC(=O)CSc2nc3cccnc3n2C2CCCCC2)s1	5.62µM	?	?	.	.	2.51µM
COC(=O)c1ccc(Cl)c(NC(=O)Cc2ccccc2[N+](=O)[O-])c1	.	-71.7	.	.	.	.
Oc1c(C(Nc2cccnc2)c2ccccc2F)ccc2cccnc12 (stereo unspecified)	/	/	/	?	10µM	/
O=c1c2ccccc2[nH]c(=S)n1CCCN1CCN(c2ccccc2F)CC1	/	-62.8	.	/	/	/
C[C@]12CCC3C(CC[C@H]4C[C@@H](O)CC[C@]34C)C1CCC2=O (stereo partly specified)	.	/	.	.	.	.
COC(=O)c1ccc(CCc2cc(O)ccc2O)cc1	13µM	/	.	.	?	?
Cc1ccc2[nH]c3c(c2c1)CN(C(=O)CC1(c2ccccc2)CC(=O)N(Cc2cccnc2)C1=O)CC3 (stereo unspecified)	/	/	.	.	.	/
Cc1ccnc(NC(=O)C2COc3ccccc3O2)c1 (stereo unspecified)	?	-75.0	.	.	.	.
CN(C)CCCNc1cc(O)c2ncccc2c1	/	-78	?	/	/	/
C#CCN(C[C@H]1[C@H](OC(=O)Nc2c(C)noc2C)[C@H](OC(=O)Nc2c(C)noc2C)C[C@@H](C(=O)OC)[C@H]1C(=O)OC)S(=O)(=O)c1ccc(C)cc1	/	.	32µM	.	.	/
O=C1NC(=O)C2(CCCc3ccc(N(CCO)CCO)cc32)N1 (stereo unspecified)	/	.	/	/	/	/
Cc1ccc(NC(=O)c2noc3c2CCCCC3)cc1	15µM	.	.	/	/	?
COc1ccc(-c2noc(CNC(=O)COc3cccc(C)c3C)n2)cc1	?	.	.	.	.	.
Cc1ccc2cc(C3CC(c4ccco4)=NN3S(=O)(=O)c3ccccc3)c(Cl)nc2c1 (stereo unspecified)	16.4µM	-80.2	.	/	/	2.59µM
Cc1ccc(NC(=O)CSc2nnc(-c3cccnc3)s2)cc1	.	.	.	.	.	.
CCNC(=O)c1ccc2c(c1)C1C3CCC(C3)C1C(c1ccccc1)N2 (stereo unspecified)	?	-62.6	.	?	?	.
C/C(=N\NC(=O)c1ccc(Cl)c(Cl)c1)c1ccc(Br)s1	?	-83	.	.	.	?
CCN(CC)CCCNC(=O)c1ccc2c(c1)N(Cc1c(F)cccc1Cl)C(=O)c1ccccc1S2	?	-98	.	?	.	6.3µM
COc1ccc(C(=O)N/N=C/c2ccc(OC)c(CSc3ccccn3)c2)cc1	.	-65	.	/	/	.
COc1ccc(S(=O)(=O)N2CCOCC2)cc1NC(=O)c1cc2c(s1)CCCC2	.	-69	.	.	.	?
FC(F)(F)c1ccc(/C=N/n2c(COc3ccccc3)n[nH]c2=S)cc1	?	-66.1	.	.	.	.
SMILES	Lassa entry inh	HCMV inh	FMDV inh	VACV Venus inh	Vaccinia mCherry	MARV entry inh
C[C@]12CC[C@H](O)C[C@H]1CCC1C2CC[C@]2(C)[C@@H](c3ccc(=O)oc3)C[C@H]3O[C@]132 (stereo partly specified)	/	/	/	1.1µM	1.3µM	/
Oc1cc(NCc2ccc(Cl)cc2)cc2cccnc12	/	.	.	/	/	/
CC(C)(C)NC(=O)c1cc(Cl)ccc1[N+](=O)[O-]	.	.	.	.	.	.
CC(=O)c1ccccc1NC(C(=O)NCc1ccccc1)C(C)C (stereo unspecified)	/	.	/	/	/	/
O=C(CF)NC(NC(=S)Nc1ccccc1O)C(Cl)(Cl)Cl (stereo unspecified)	/	-65.5	.	/	/	/
CN(C)c1ccc(C(CNC(=O)c2ccccc2F)N2CCc3ccccc32)cc1 (stereo unspecified)	.	.	.	.	.	/
CCOC(=O)c1ccc2nc(NC(=O)c3ccco3)sc2c1	?	.	.	.	.	?
O=C(NCCN1CCOCC1)c1cnn(-c2nccc(-c3cc4ccccc4o3)n2)c1C1CC1	/	/	.	.	.	/
COc1ccc(-c2nnc3ccc(SC(C)C)nn23)cc1OC	/	/	/	.	?	/
